Data: PubChem BioAssay (NCI)
About 83,000 compounds went through this panel and 20% of them were active in at least one assay; those are over-represented in the sample as a whole.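 Assay: single dose, 48 h. Readout: percent growth (0 = no net growth; negative = cell death). Active: <10.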 Values without a mark were called inactive. Activity calls are given as the source filed them.

Columns and labels:
Experiment in all cases: NCI-60 one-dose screen, 48 h (100 = growth as untreated, 0 = no growth, -100 = all killed)
Conditions in all cases: 10 µM unless noted
T-47D breast = system: T-47D breast
BT-549 breast = system: BT-549 breast
MDA-MB-435 melanoma = system: MDA-MB-435 melanoma
SW-620 colon = system: SW-620 colon
MCF7 breast = system: MCF7 breast
HCT-116 colon = system: HCT-116 colon
HCC-2998 colon = system: HCC-2998 colon
KM12 colon = system: KM12 colon

## COC(=O)CNC(=O)c1cccc(-c2cc(=O)c3c(OC)c(OC)c(OC)cc3o2)c1
T-47D breast
  growth: 107%
BT-549 breast
  growth: 102%
MDA-MB-435 melanoma
  growth: 107%
SW-620 colon
  growth: 100%
MCF7 breast
  growth: 89.2%
HCT-116 colon
  growth: 101%
HCC-2998 colon
  growth: 100%
KM12 colon
  growth: 103%

## CC(=O)Nc1ccccc1-c1nc2ccccc2s1
T-47D breast
  growth: 99.3%
BT-549 breast
  growth: 102%
MDA-MB-435 melanoma
  growth: 98.8%
SW-620 colon
  growth: 107%
MCF7 breast
  growth: 97.6%
HCT-116 colon
  growth: 95.3%
HCC-2998 colon
  growth: 99.7%
KM12 colon
  growth: 105%

## Nn1c(=O)n(-c2cccc(C(F)(F)F)c2)c(=O)c2cc(-c3ccc(F)cc3F)ccc21
T-47D breast
  growth: -13.8% (active)
BT-549 breast
  growth: -6.33% (active)
MDA-MB-435 melanoma
  growth: 3.27% (active)
SW-620 colon
  growth: 17%
MCF7 breast
  growth: 1.3% (active)
HCT-116 colon
  growth: 3.16% (active)
HCC-2998 colon
  growth: 12.5%
KM12 colon
  growth: 8.93% (active)

## Cc1ccc(/C(N)=N/C(N)=N/c2nc3ccccc3s2)cc1
T-47D breast
  growth: 80.9%
BT-549 breast
  growth: 102%
MDA-MB-435 melanoma
  growth: 103%
SW-620 colon
  growth: 107%
MCF7 breast
  growth: 74%
HCT-116 colon
  growth: 86%
HCC-2998 colon
  growth: 104%
KM12 colon
  growth: 64.1%

## O=c1c2cc(-c3ccc(F)cc3F)ccc2n(O)c(=O)n1-c1cccc(C(F)(F)F)c1
T-47D breast
  growth: -15.9% (active)
BT-549 breast
  growth: -3.54% (active)
MDA-MB-435 melanoma
  growth: 1.71% (active)
SW-620 colon
  growth: 16.3%
MCF7 breast
  growth: 1.33% (active)
HCT-116 colon
  growth: 1.93% (active)
HCC-2998 colon
  growth: 9.79% (active)
KM12 colon
  growth: 7.94% (active)

## Cc1ccsc1[C@H]1c2[nH]c3ccccc3c2C[C@H]2C(=O)N(CCCCCCC(=O)NO)CC(=O)N12
T-47D breast
  growth: 57.6%
BT-549 breast
  growth: 106%
MDA-MB-435 melanoma
  growth: 90.6%
SW-620 colon
  growth: 82.5%
MCF7 breast
  growth: 50.1%
HCT-116 colon
  growth: 68.1%
HCC-2998 colon
  growth: 88.1%
KM12 colon
  growth: 81.1%

## C#CCN(C)CCCOc1ccc(NCc2ccc(C(=O)NO)cc2)cc1Cl
T-47D breast
  growth: 0.446% (active)
BT-549 breast
  growth: 75.4%
MDA-MB-435 melanoma
  growth: 9.64% (active)
SW-620 colon
  growth: 12.2%
MCF7 breast
  growth: 18%
HCT-116 colon
  growth: 10.7%
HCC-2998 colon
  growth: 32.7%
KM12 colon
  growth: 24.2%

## O=C1[C@H]2Cc3c([nH]c4ccccc34)[C@H](c3ccc(Br)cc3)N2C(=O)CN1C1CCN(CC2CCCCC2)CC1
T-47D breast
  growth: 97.9%
BT-549 breast
  growth: 96.5%
MDA-MB-435 melanoma
  growth: 85.1%
SW-620 colon
  growth: 79.7%
MCF7 breast
  growth: 25.8%
HCT-116 colon
  growth: 18%
HCC-2998 colon
  growth: 67.8%
KM12 colon
  growth: 77%

## Cc1csc(/N=C(N)/N=C(\N)c2cccc(Br)c2)n1
T-47D breast
  growth: 74.3%
BT-549 breast
  growth: 92.6%
MDA-MB-435 melanoma
  growth: 46.2%
SW-620 colon
  growth: 84.4%
MCF7 breast
  growth: 73.3%
HCT-116 colon
  growth: 88.8%
HCC-2998 colon
  growth: 97%
KM12 colon
  growth: 73.2%

## CCOC(=O)c1cnc2c(-c3ccc(Cl)c(Cl)c3)cnn2c1
T-47D breast
  growth: 86.2%
BT-549 breast
  growth: 26.5%
MDA-MB-435 melanoma
  growth: -20.3% (active)
SW-620 colon
  growth: 42.3%
MCF7 breast
  growth: 82.8%
HCT-116 colon
  growth: 62.7%
HCC-2998 colon
  growth: 85%
KM12 colon
  growth: 57.5%

## Cn1c(SCC(=O)c2ccc(Br)cc2)nc2ccccc2c1=O
T-47D breast
  growth: 78.4%
BT-549 breast
  growth: 98.9%
MDA-MB-435 melanoma
  growth: 103%
SW-620 colon
  growth: 102%
MCF7 breast
  growth: 51.7%
HCT-116 colon
  growth: 86.1%
HCC-2998 colon
  growth: 108%
KM12 colon
  growth: 98.7%

## CC(C)(C)OC(=O)NCc1ccc(CNc2c([N+](=O)[O-])cnc3ccccc23)cc1
T-47D breast
  growth: 28.1%
BT-549 breast
  growth: 54.8%
MDA-MB-435 melanoma
  growth: 56.4%
SW-620 colon
  growth: 89.6%
MCF7 breast
  growth: 40.6%
HCT-116 colon
  growth: 37.7%
HCC-2998 colon
  growth: 84.7%
KM12 colon
  growth: 74.9%

## CC1=C(SCC(=O)OCCCCCC(C)C)C(=O)c2ccccc2C1=O
T-47D breast
  growth: 74.3%
BT-549 breast
  growth: 94.4%
MDA-MB-435 melanoma
  growth: 102%
SW-620 colon
  growth: 99.3%
MCF7 breast
  growth: 72.1%
HCT-116 colon
  growth: 89.7%
HCC-2998 colon
  growth: 110%
KM12 colon
  growth: 91.2%

## C[C@]12CC[C@H]3[C@@H](CC=C4C[C@@H](O)CC[C@@]43C)[C@@H]1CC[C@@H]2[C@](C)(O)CCc1cccnc1
T-47D breast
  growth: 36.3%
BT-549 breast
  growth: 47.7%
MDA-MB-435 melanoma
  growth: 64%
SW-620 colon
  growth: 83.1%
MCF7 breast
  growth: 35.2%
HCT-116 colon
  growth: 51.9%
HCC-2998 colon
  growth: 86.7%
KM12 colon
  growth: 70.2%

## COc1ccc(NC2=C(Br)C(=O)C(C)=C(C)C2=O)cc1OC
T-47D breast
  growth: -8.45% (active)
BT-549 breast
  growth: 112%
MDA-MB-435 melanoma
  growth: 102%
SW-620 colon
  growth: 107%
MCF7 breast
  growth: 72.1%
HCT-116 colon
  growth: 90.7%
HCC-2998 colon
  growth: 102%
KM12 colon
  growth: 59.2%

## C[C@H](Nc1ncnc2ccc(-c3cnc(Cl)c(NS(C)(=O)=O)c3)cc12)c1ccccc1
T-47D breast
  growth: -53.2% (active)
BT-549 breast
  growth: -61.5% (active)
MDA-MB-435 melanoma
  growth: -40% (active)
SW-620 colon
  growth: 1.48% (active)
MCF7 breast
  growth: 2.5% (active)
HCT-116 colon
  growth: -61.4% (active)
HCC-2998 colon
  growth: -77.3% (active)
KM12 colon
  growth: -79% (active)

## COc1ccc(C2CC(c3cccc(OCCCCOc4cccc(C5=NOC(c6ccc(OC)cc6)C5)c4)c3)=NO2)cc1 (configuration not stated)
T-47D breast
  growth: 73.7%
BT-549 breast
  growth: 113%
MDA-MB-435 melanoma
  growth: 105%
SW-620 colon
  growth: 32.9%
MCF7 breast
  growth: 15%
HCT-116 colon
  growth: -21.9% (active)
HCC-2998 colon
  growth: 101%
KM12 colon
  growth: 76.2%

## COc1cc(C(=O)c2cc(C(C)=O)c3c(C)cccn23)cc(OC)c1OC
T-47D breast
  growth: 81.8%
BT-549 breast
  growth: 104%
MDA-MB-435 melanoma
  growth: 97.3%
SW-620 colon
  growth: 104%
MCF7 breast
  growth: 82.7%
HCT-116 colon
  growth: 95.1%
HCC-2998 colon
  growth: 105%
KM12 colon
  growth: 96.5%

## CC1=C(C)C(=O)C(Nc2ccc(C)cc2)=C(Br)C1=O
T-47D breast
  growth: 15.7%
BT-549 breast
  growth: 104%
MDA-MB-435 melanoma
  growth: 103%
SW-620 colon
  growth: 103%
MCF7 breast
  growth: 76%
HCT-116 colon
  growth: 35.4%
HCC-2998 colon
  growth: 104%
KM12 colon
  growth: 104%

## O=C(/C=C/C=C/c1csc(Br)n1)NO
T-47D breast
  growth: 103%
BT-549 breast
  growth: 98.4%
MDA-MB-435 melanoma
  growth: 92.6%
SW-620 colon
  growth: 103%
MCF7 breast
  growth: 84.2%
HCT-116 colon
  growth: 95.8%
HCC-2998 colon
  growth: 107%
KM12 colon
  growth: 93.4%

## COc1ccc2[nH]cc(/C=N/Nc3ccnc4cc(Cl)ccc34)c2c1
T-47D breast
  growth: -53.6% (active)
BT-549 breast
  growth: -91.8% (active)
MDA-MB-435 melanoma
  growth: -90.8% (active)
SW-620 colon
  growth: -71.8% (active)
MCF7 breast
  growth: -69.1% (active)
HCT-116 colon
  growth: -50.5% (active)
HCC-2998 colon
  growth: -89.4% (active)
KM12 colon
  growth: -78% (active)

## COC(=O)CCCNCCCn1ccc2cc(NCc3cccc(-c4ccccc4)c3C)ccc21
T-47D breast
  growth: 58%
BT-549 breast
  growth: 90.2%
MDA-MB-435 melanoma
  growth: 70.9%
SW-620 colon
  growth: 66.5%
MCF7 breast
  growth: 56.9%
HCT-116 colon
  growth: 53%
HCC-2998 colon
  growth: 90.2%
KM12 colon
  growth: 85.9%

## COc1cc(-c2nc(-c3ccccc3)[nH]c2-c2ccnc(NCCCNS(=O)(=O)c3ccc(C)cc3)n2)ccc1F
T-47D breast
  growth: 57.3%
BT-549 breast
  growth: 119%
MDA-MB-435 melanoma
  growth: 68.5%
SW-620 colon
  growth: 108%
MCF7 breast
  growth: 65.4%
HCT-116 colon
  growth: 72.3%
HCC-2998 colon
  growth: 153%
KM12 colon
  growth: 90.1%

## O=C(NNc1nc2cc(F)cc(F)c2n2cccc12)c1cccnn1
T-47D breast
  growth: 9.21% (active)
BT-549 breast
  growth: 31.5%
MDA-MB-435 melanoma
  growth: 24%
SW-620 colon
  growth: 22.1%
MCF7 breast
  growth: 10.4%
HCT-116 colon
  growth: 22.4%
HCC-2998 colon
  growth: 65.6%
KM12 colon
  growth: 24.2%

## CCOC(=O)c1ccccc1NC1=C(Cl)C(=O)c2nc(C)ccc2C1=O
T-47D breast
  growth: 92.8%
BT-549 breast
  growth: 114%
MDA-MB-435 melanoma
  growth: 111%
SW-620 colon
  growth: 94.8%
MCF7 breast
  growth: 87.5%
HCT-116 colon
  growth: 99.1%
HCC-2998 colon
  growth: 97.2%
KM12 colon
  growth: 105%

## COc1ccc([C@H]2C(=O)N(c3cc(OC)c(OC)c(OC)c3)[C@@H]2c2ccc(OC)c(O)c2)cc1
T-47D breast
  growth: 90.5%
BT-549 breast
  growth: -28.2% (active)
MDA-MB-435 melanoma
  growth: -6.94% (active)
SW-620 colon
  growth: 23.3%
MCF7 breast
  growth: 14%
HCT-116 colon
  growth: 6.05% (active)
HCC-2998 colon
  growth: 13.3%
KM12 colon
  growth: 12.4%

## NS(=O)(=O)c1ccc(CCn2c(-c3ccc(C(=O)O)cc3)nc(-c3ccccc3)c2-c2ccccc2)cc1
T-47D breast
  growth: 104%
BT-549 breast
  growth: 104%
MDA-MB-435 melanoma
  growth: 98.8%
SW-620 colon
  growth: 98.6%
MCF7 breast
  growth: 93.6%
HCT-116 colon
  growth: 101%
HCC-2998 colon
  growth: 108%
KM12 colon
  growth: 107%

## O=C(O)c1ccc(-n2c(=O)n(-c3cccc(C(F)(F)F)c3)c(=O)c3cc(-c4ccc(F)cc4F)ccc32)cc1
T-47D breast
  growth: -5.81% (active)
BT-549 breast
  growth: -3.47% (active)
MDA-MB-435 melanoma
  growth: 5.93% (active)
SW-620 colon
  growth: 15.5%
MCF7 breast
  growth: 1.46% (active)
HCT-116 colon
  growth: 4.2% (active)
HCC-2998 colon
  growth: 13.4%
KM12 colon
  growth: 4.47% (active)

## C#CCN(C)CCCOc1ccc(NC(=O)CCCCCCC(=O)NO)cc1Cl
T-47D breast
  growth: -2.41% (active)
BT-549 breast
  growth: 44.9%
MDA-MB-435 melanoma
  growth: -0.594% (active)
SW-620 colon
  growth: 11.7%
MCF7 breast
  growth: 13.4%
HCT-116 colon
  growth: 2.96% (active)
HCC-2998 colon
  growth: 12.9%
KM12 colon
  growth: 24.8%
